Among the data in PubChem BioAssay (Tox21) are Potency and outcome values, retold here.

Test [1] deals with Aryl hydrocarbon receptor (Homo sapiens) (UniProt P35869). In words: qHTS assay to identify small molecule that activate the aryl hydrocarbon receptor (AhR) signaling pathway (AID 743085).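 Also: HG2L7.5c1 human HepG2 liver cells with stably integrated DRE-driven firefly reporter; series mostly up to about 70 µM; nearly all actives have a fitted effect of over 15% in size.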 In a few lines: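 24 h compound exposure, 37C, HepG2-derived HG2L7.5c1 cells with DRE-responsive luciferase. Readouts: fluorescence viability, then luminescence at room temperature after 30 min.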

Test [2] is described as follows: qHTS assay to identify small molecule that activate the aryl hydrocarbon receptor (AhR) signaling pathway - cell viability counter screen (AID 743086). Also: series mostly up to about 70 µM; nearly all actives have a fitted effect of over 45% in size. In a few lines: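 Cytotoxicity counter screen: CellTiter-Fluor signal (30 min, 37 C) in 4000 HepG2 cells/well carrying the DRE-luciferase reporter, following 24 h compound exposure at 37 C.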
A general note: qHTS replaces the single test concentration by a dilution series.

The target in test [3] is Peroxisome proliferator-activated receptor gamma (Homo sapiens) (UniProt P37231). Nature of the test: qHTS assay to identify small molecule agonists of the peroxisome proliferator-activated receptor gamma (PPARg) signaling pathway (AID 743094; active = well fitted activation curve with a large enough effect in the signal ratio in the repeat runs, not every such curve was filed as active; the % refers to the signal ratio). An outline of the steps:
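Fluorescence-based beta-lactamase readout in HEK293H PPARg UAS-bla cells after 17 h compound exposure (37C) and 1 h B/G FRET substrate incubation at room temperature.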

The nature of test [4]: qHTS assay to identify small molecule antagonists of the peroxisome proliferator-activated receptor gamma (PPARg) signaling pathway - cell viability counter screen (AID 743194). Also: nearly all actives have a fitted effect of over 55% in size. The conditions noted are these: Potency: co-treated with 50 nM rosiglitazone. In a few lines:
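Viability was measured as CellTiter-Glo luminescence in GeneBLAzer PPARg UAS-bla HEK293H cells. These cells had been exposed 17 h at 37 C to compounds together with rosiglitazone at 50 nM final, with the beta-lactamase readout taken in the same wells.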

A short description of test [5]: qHTS assay for small molecule agonists of the antioxidant response element (ARE) signaling pathway - cell viability counter screen (AID 743203; calls by dose curve; also: nearly all actives have a fitted effect of over 55% in size). An outline of the steps:
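Parallel cytotoxicity read-out for the ARE-bla screen: HepG2 reporter cells, 16 hrs with compounds, then CellTiter-Glo luminescence.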

Test [6] in a line: qHTS assay for small molecule activators of the heat shock response signaling pathway - cell viability counter screen (AID 743209). Also: nearly all actives have a fitted effect of over 50% in size. An outline of the steps: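 To flag cytotoxic compounds, HSE-bla HeLa cells plated at 1500 cells/well were dosed for 5 h at 37 C, followed by the reporter FRET read and then CellTiter-Glo, with luminescence recorded 30 min after reagent addition.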

Test [7] concerns the target Peroxisome proliferator-activated receptor gamma (Homo sapiens) (UniProt P37231). In words: qHTS assay to identify small molecule antagonists of the peroxisome proliferator-activated receptor gamma (PPARg) signaling pathway (AID 743191; calls by dose curve; also: series mostly up to about 63 µM; nearly all actives have a fitted effect of over 30% in size). An outline of the steps:
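Beta-lactamase reporter under UAS control in HEK293H PPARg-bla cells; compound treatment 17 h at 37C. Read-out: fluorescence intensity after 1 h room-temperature incubation with LiveBLAzer B/G FRET substrate.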

Test [8] in a line: qHTS assay for small molecule agonists of the antioxidant response element (ARE) signaling pathway (AID 743202; active = well fitted activation curve with a large enough effect in the signal ratio in the repeat runs, not every such curve was filed as active; the % refers to the signal ratio; also: potency is read from the fitted curve at half-maximal effect). An outline of the steps:
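After 16 hours of compound treatment at 37 C, HepG2 cells with a stably integrated ARE-driven beta-lactamase reporter were loaded 2 hours at room temperature with LiveBLAzer B/G FRET substrate and fluorescence intensity measured.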

The nature of test [9]: qHTS assay for small molecule activators of the heat shock response signaling pathway (AID 743210; active = well fitted activation curve with a large enough effect in the signal ratio in the repeat runs, with a control signal flat, not every such curve was filed as active; the % refers to the signal ratio; also: series mostly up to about 63 µM). An outline of the steps: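 Compound exposure lasted 5 h at 37 C in HeLa cells carrying a heat-shock-element-driven beta-lactamase reporter. Read-out: fluorescence intensity after 2.5 h room-temperature loading with LiveBLAzer B/G FRET substrate.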
Test [10] can be described thus: qHTS assay to identify aromatase inhibitors - cell viability counter screen (AID 743084).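 Also: cells stimulated with testosterone during compound exposure; nearly all actives have a fitted effect of over 55% in size.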

Results filed as inconclusive are left out. Active and inactive are the calls of the source. Unless noted, calls follow the shape of the dose curve; as a rule, active = well fitted curve in the direction sought with a large enough effect in the repeat runs; inconclusive = weak or mixed curves; inactive = no such curve, though single readings can be large; an effect the other way counts as inactive or inconclusive.

Aryl hydrocarbon receptor (Homo sapiens), sequence (P35869 whole entry, looked up): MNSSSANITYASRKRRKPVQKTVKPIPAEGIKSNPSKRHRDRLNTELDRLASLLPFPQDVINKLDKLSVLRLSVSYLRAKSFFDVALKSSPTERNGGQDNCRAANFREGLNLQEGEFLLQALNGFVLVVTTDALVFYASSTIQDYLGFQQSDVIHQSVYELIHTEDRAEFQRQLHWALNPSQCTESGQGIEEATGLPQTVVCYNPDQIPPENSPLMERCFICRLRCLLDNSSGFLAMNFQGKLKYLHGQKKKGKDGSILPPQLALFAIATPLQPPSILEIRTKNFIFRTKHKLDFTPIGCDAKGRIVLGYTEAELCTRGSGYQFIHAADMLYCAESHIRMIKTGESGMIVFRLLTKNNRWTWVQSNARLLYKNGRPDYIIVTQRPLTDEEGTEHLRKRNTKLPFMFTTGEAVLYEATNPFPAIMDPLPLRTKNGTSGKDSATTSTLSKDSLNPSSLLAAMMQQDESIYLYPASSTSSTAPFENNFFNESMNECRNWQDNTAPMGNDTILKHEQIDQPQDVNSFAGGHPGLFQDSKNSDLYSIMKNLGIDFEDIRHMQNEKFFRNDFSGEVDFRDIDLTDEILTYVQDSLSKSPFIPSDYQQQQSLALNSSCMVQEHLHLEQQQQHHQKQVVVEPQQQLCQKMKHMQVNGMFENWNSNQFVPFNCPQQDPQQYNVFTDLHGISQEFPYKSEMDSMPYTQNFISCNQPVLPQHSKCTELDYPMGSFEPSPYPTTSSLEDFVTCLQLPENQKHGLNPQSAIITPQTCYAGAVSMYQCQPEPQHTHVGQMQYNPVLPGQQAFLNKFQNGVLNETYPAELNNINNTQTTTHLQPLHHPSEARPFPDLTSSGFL
Peroxisome proliferator-activated receptor gamma (Homo sapiens), sequence (P37231 whole entry, looked up): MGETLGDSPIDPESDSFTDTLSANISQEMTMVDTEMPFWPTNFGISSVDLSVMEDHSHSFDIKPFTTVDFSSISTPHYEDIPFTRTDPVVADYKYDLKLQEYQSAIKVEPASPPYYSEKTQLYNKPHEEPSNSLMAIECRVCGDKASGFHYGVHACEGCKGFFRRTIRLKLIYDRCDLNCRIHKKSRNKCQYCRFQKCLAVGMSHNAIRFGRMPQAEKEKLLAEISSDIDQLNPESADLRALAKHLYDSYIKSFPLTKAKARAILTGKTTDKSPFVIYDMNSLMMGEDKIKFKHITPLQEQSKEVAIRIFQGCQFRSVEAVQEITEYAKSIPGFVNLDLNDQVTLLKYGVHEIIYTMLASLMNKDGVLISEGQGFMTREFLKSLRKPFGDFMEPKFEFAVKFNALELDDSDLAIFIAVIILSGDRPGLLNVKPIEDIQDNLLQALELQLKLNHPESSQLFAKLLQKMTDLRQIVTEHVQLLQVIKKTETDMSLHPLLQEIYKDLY

On to `O=[N+]([O-])CCO`, for which the Potency entry in test [1], in test [2], in [4], in test [5] and in test [6] was “inactive” throughout. Further, the result in [3] was inactive.
Turning to `COc1cccc([C@@]2(O)CCCC[C@@H]2CN(C)C)c1`, the Potency entry in test [1], in test [2], in [7], in test [4], in test [8] and in test [5] was “inactive” in each case. Besides, the Potency entry in test [6] and in test [9] was “inactive” throughout. Moreover, in test [3], the result was inactive.
`CC(=O)OCC1=C(C(=O)O)N2C(=O)[C@@H](N)[C@H]2SC1`: the Potency result in test [10], in test [2], in test [4], in [8], in test [5] and in test [9] was “inactive” each time.
Turning to `CON(C)C(=O)Nc1ccc(Br)cc1`, the Potency entry in [10], in [2], in [4], in test [8], in [5] and in test [6] was “inactive” in each case. In test [9], the Potency result is “inactive”.
Turning to `C/C(=N\NC(=O)Nc1cc(F)cc(F)c1)c1ncccc1C(=O)O`, the Potency result in [10], in test [2], in test [4], in test [8], in test [5] and in [6] was “inactive” in each case. The Potency entry in test [9] is “inactive”. Moreover, the outcome in test [3] was inactive.
For the compound `Clc1nc(Cl)nc(Nc2ccccc2Cl)n1`, the Potency entry in [10], in test [2], in test [7], in test [5], in test [6] and in [9] was “inactive” in each case. For the same compound, the call in test [3] was inactive.
Regarding `C=CCCC#N`, the Potency entry in [10], in test [2], in test [4], in [8], in test [5] and in test [9] was “inactive” each time. In test [3], the outcome was inactive.
With `CCC(CC)(CNC(=O)CCCO)c1cccc(OC)c1`, the Potency entry in test [7], in [4], in [8], in test [5], in test [6] and in [9] was “inactive” each time.
As for `CCCOC(=O)c1cncn1C(C)c1ccccc1` (configuration not stated), the Potency result in test [7], in test [4], in [8], in test [5], in test [6] and in test [9] was “inactive” in each case.
As to `CCC(C)C(C)(COC(N)=O)COC(N)=O` (configuration not stated), the Potency entry in [7], in [4], in [8], in [5], in [6] and in test [9] was “inactive” each time.
For the compound `Cc1ccc(S(=O)(=O)N[C@@H](CCCCN)C(=O)CCl)cc1`, the Potency result in test [1], in test [7], in test [4], in test [8], in test [5] and in test [6] was “inactive” in each case.
Turning to `CCOP(=S)(OCC)SCCl`, the Potency entry in test [1], in test [2], in test [7], in test [4], in [8] and in [5] was “inactive” throughout. For the same compound, the Potency entry in test [6] and in test [9] was “inactive” each time. The compound was called inactive in test [3].
For `COC[C@@H](NC(C)=O)C(=O)NCc1ccccc1`, the Potency entry in [7], in test [4], in [5], in [6] and in [9] was “inactive” each time.
Take `CCOC(=O)COc1ccc(Cl)cc1Cl`: the Potency result in test [2], in test [4], in test [8], in test [5], in test [6] and in test [9] was “inactive” each time.
Regarding `C1CN2CCC1CC2`, the Potency result in test [7], in [4], in test [8], in [5], in [6] and in test [9] was “inactive” in each case.
Consider `Cc1cccc2sc3nncn3c12`, for which the Potency result in test [10], in [2], in test [4], in test [5], in test [6] and in [9] was “inactive” each time. The compound was classed as inactive in test [3]. Further, the Potency in [8] is 1370 nM (active).
On to `CCC(C(N)=O)N1CCCC1=O` (configuration not stated), for which the Potency result in test [10], in test [2], in test [4], in [8], in test [5] and in test [6] was “inactive” in each case. In test [9], the Potency entry was “inactive”. Moreover, the outcome in [3] was inactive.
Turning to `O=c1[nH]c2ccccc2n1C1CCNCC1`, the Potency result in test [7], in test [4], in test [8], in [5], in test [6] and in test [9] was “inactive” throughout.
As for `CC(Cc1ccccc1)NCCn1cnc2c1c(=O)n(C)c(=O)n2C` (configuration not stated), the Potency result in test [1], in test [7], in [4], in [8], in test [5] and in test [6] was “inactive” each time. Moreover, in [9], the Potency entry was “inactive”. The result in test [3] was inactive.
In the case of `ClCCN1CCCC1`, the Potency result in test [7], in test [4], in [5] and in [9] was “inactive” each time.
Turning to `CN1COCN(Cc2cnc(Cl)s2)/C1=N\[N+](=O)[O-]`, the Potency entry in test [10], in [2], in test [4], in [8], in test [5] and in test [6] was “inactive” throughout. The Potency entry in test [9] was “inactive”. Besides, the compound was classed as inactive in [3].
